The results in this text go back to the supplement of paper PMC3334620.

In all, about 33,000 sequences were measured (“E-score (-0.5 to 0.5)”: median about -0.035, highest 2% from about 0.35 on). Many of the other results were omitted from the sample, so the highest values are more common in it than they were.

The test concerns the target T1, Pdr3 (UniProt P33200).
T1 sequence: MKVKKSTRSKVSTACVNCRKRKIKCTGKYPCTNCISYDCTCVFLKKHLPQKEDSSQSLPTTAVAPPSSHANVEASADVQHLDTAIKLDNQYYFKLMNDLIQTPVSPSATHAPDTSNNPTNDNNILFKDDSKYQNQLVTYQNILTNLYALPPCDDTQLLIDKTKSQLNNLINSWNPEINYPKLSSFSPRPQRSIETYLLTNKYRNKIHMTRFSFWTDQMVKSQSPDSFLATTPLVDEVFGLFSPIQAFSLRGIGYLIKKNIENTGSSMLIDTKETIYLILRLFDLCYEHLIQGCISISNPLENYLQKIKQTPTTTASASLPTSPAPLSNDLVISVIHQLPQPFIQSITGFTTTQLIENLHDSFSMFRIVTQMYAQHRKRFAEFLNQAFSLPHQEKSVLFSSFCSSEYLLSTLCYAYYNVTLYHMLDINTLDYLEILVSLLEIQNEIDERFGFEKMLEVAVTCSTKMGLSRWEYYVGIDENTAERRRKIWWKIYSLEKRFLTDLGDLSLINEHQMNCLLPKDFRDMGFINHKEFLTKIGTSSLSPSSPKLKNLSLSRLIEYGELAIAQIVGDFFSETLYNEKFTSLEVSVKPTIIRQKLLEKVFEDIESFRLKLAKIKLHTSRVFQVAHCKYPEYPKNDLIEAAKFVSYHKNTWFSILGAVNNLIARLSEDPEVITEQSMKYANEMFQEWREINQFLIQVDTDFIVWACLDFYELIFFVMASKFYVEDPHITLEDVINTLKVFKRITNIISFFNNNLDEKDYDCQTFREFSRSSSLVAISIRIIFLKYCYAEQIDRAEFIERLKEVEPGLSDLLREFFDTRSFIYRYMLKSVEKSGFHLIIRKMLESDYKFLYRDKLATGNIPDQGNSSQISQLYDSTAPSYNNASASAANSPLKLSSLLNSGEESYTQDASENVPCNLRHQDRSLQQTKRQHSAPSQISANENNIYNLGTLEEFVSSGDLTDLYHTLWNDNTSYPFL
Nature of the test: PBM E-score (8-mer binding enrichment) (E-score (-0.5 to 0.5)); higher = stronger / more preferred TF binding. The settings on record: protein concentration: 200 nM; construct: GST-full length. Here is the method: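 Universal 'all 10-mer' protein binding microarrays (Agilent AMADID 015681) probed with GST-tagged S. cerevisiae TFs (full-length or DBD) made by in vitro transcription/translation (PURExpress), about 100-200 nM. Bound TF was detected with fluorescent anti-GST. Each ungapped 8-mer (which stands for itself and its reverse complement) is scored by the PBM enrichment score (E-score), a modified Wilcoxon-Mann-Whitney statistic from -0.5 to +0.5, computed with the Universal PBM Analysis Suite. Scale: above 0.35 generally sequence-specific binding.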
Regarding CCGTTCCC, the “PBM E-score” value came out at 0.253.

For AGATCCGA, the “PBM E-score” value stood at 0.169.

Regarding GACTCACC, the “PBM E-score” value turned out to be -0.126.

For the sequence CCGGAAAG, the “PBM E-score” value is 0.414.

As for AAGTGCAC, the “PBM E-score” value is 0.0238.

Take AAGGGTCC: the “PBM E-score” value was 0.205.

For GGTTCTGA, the “PBM E-score” value is -0.109.

With GCCTCTTA, the “PBM E-score” value was found to be -0.109.

As for ATTCGGAG, the “PBM E-score” value was determined as 0.2.

Consider ACATTCCG, for which the “PBM E-score” value is 0.439.

On to GGCCAAGA, for which the “PBM E-score” value is -0.176.

Take AAAGTCTC: the “PBM E-score” value is -0.186.

Consider CAACCGCG, for which the “PBM E-score” value amounted to 0.369.

On to CCGGCCGA, for which the “PBM E-score” value was determined as 0.372.

With ATCGCCGA, the “PBM E-score” value is 0.154.

On to AAAGTTGA, for which the “PBM E-score” value is -0.0975.

Regarding AACTTCCA, the “PBM E-score” value is 0.0852.

As for GATTTAAA, the “PBM E-score” value was -0.159.

Regarding CCGGGCTC, the “PBM E-score” value is 0.224.

For CCCCCCAG, the “PBM E-score” value was -0.372.

With AGTTCCGC, the “PBM E-score” value is 0.467.

ATACGAAA: the “PBM E-score” value is 0.182.

Consider AAGGAACT, for which the “PBM E-score” value turned out to be 0.0764.

On to AAGAGATA, for which the “PBM E-score” value is -0.206.

Turning to AATCTTGT, the “PBM E-score” value is 0.126.

Regarding CTCACCAA, the “PBM E-score” value was 0.136.

With CGCCGGAC, the “PBM E-score” value is 0.316.

As to ATGAGAAG, the “PBM E-score” value is -0.162.

Take TCTGGCAA: the “PBM E-score” value was determined as 0.0125.

Regarding ATGCGCGC, the “PBM E-score” value amounted to 0.275.

GCGGAGCC: the “PBM E-score” value came to 0.296.

As for CACCCGGG, the “PBM E-score” value was 0.398.

For ACGGACCT, the “PBM E-score” value was determined as 0.275.

Turning to GACCTATA, the “PBM E-score” value was 0.0796.

Take GCCGAAAA: the “PBM E-score” value was 0.276.

For CAGATAGC, the “PBM E-score” value came out at -0.0206.

On to ACCCGGCA, for which the “PBM E-score” value was 0.256.

For the sequence CCGGGGCC, the “PBM E-score” value turned out to be 0.367.

Regarding TACGGCAA, the “PBM E-score” value was -0.034.

With CCCGTCGA, the “PBM E-score” value was found to be 0.215.

In the case of CTGATAGA, the “PBM E-score” value was found to be -0.118.

For GGCCGGCC, the “PBM E-score” value was 0.326.

For CATCGGAC, the “PBM E-score” value came out at 0.143.

With TCTCGGCA, the “PBM E-score” value came out at 0.217.

Take GCTCGGAC: the “PBM E-score” value is 0.297.

Consider AATCCGCC, for which the “PBM E-score” value was found to be 0.17.

For the sequence CACTCAAC, the “PBM E-score” value is -0.0691.

For CCCGCGCG, the “PBM E-score” value is 0.382.

In the case of CTGAATTC, the “PBM E-score” value was -0.136.

Turning to CCCGGGCA, the “PBM E-score” value turned out to be 0.375.

Consider CACCCGGA, for which the “PBM E-score” value came out at 0.412.

Consider AGATCCGC, for which the “PBM E-score” value came to 0.351.

Regarding TCCGTCGA, the “PBM E-score” value was 0.39.

For GCGGAATA, the “PBM E-score” value turned out to be 0.398.

With CCGGAACG, the “PBM E-score” value amounted to 0.475.

Consider ACACTCCG, for which the “PBM E-score” value stood at 0.204.

AAAGTCAT: the “PBM E-score” value stood at -0.0971.

For TCGGAGCA, the “PBM E-score” value amounted to 0.28.

CCCACCCC: the “PBM E-score” value was 0.198.

Regarding AACTGGCA, the “PBM E-score” value was -0.0302.

Regarding AGAGAAGG, the “PBM E-score” value is -0.0862.

Consider AGCATCGA, for which the “PBM E-score” value is -0.0594.

On to ACGCGGTA, for which the “PBM E-score” value is 0.0327.

For the sequence CCGGACCA, the “PBM E-score” value is 0.337.

On to TTCGGAAA, for which the “PBM E-score” value is 0.391.

Consider ACCCCGGT, for which the “PBM E-score” value was 0.186.

AGCTTAAG: the “PBM E-score” value came to -0.0452.

Turning to AGTTCCCC, the “PBM E-score” value came to 0.0744.

As for ATTTGCAG, the “PBM E-score” value is -0.0031.

Regarding CTTCCGAC, the “PBM E-score” value was 0.267.

As for CGGAAAAA, the “PBM E-score” value was found to be 0.403.

Regarding CGCTTCCA, the “PBM E-score” value worked out at -0.00125.

As for ACTCCGTC, the “PBM E-score” value came out at 0.206.

Consider CCGAGCCA, for which the “PBM E-score” value stood at 0.295.

For GTTCCTGA, the “PBM E-score” value is -0.0384.

Turning to GGCGGGGA, the “PBM E-score” value amounted to 0.292.

With ATCTGATA, the “PBM E-score” value was -0.18.

With CAAGGTAC, the “PBM E-score” value is -0.25.

Take TTCCGCAA: the “PBM E-score” value came out at 0.404.

Consider AAGAGCAA, for which the “PBM E-score” value stood at -0.123.

AACGGATA: the “PBM E-score” value was 0.417.

In the case of AGGGCGGG, the “PBM E-score” value is 0.25.

As to GATCCGGC, the “PBM E-score” value was found to be 0.369.

On to GTTCCCCA, for which the “PBM E-score” value is -0.173.

Take AACGGAAT: the “PBM E-score” value stood at 0.468.

With CGGGGAAA, the “PBM E-score” value worked out at 0.246.
